# Results reported in PubChem BioAssay (NCATS).
# Records with an inconclusive call do not appear. Unmarked numbers belong to inactive results. Active and inactive are the calls of the source. The call rests on the fitted dose curve; in most records, active means well fitted inhibition curve with a large enough effect; inconclusive means small, poorly fitted or top-dose-only effect; inactive means flat fitted curve, though single readings scatter. Where a SMILES comes first, the peptide text is derived from it. Bridges are numbered along the chain shown (N, C = ends). [ ]: non-standard residue; d: D form. The star is where a group is joined. X2 = CC[C@H](C)CCCCC(=O)*; Dab = NCC[C@H](N)C(=O)O
# What was measured:
# [1] = Drug repurposing screens with cells derived from glioblastoma tumor samples (AID 1345199); details: GBM patient neurospheres viability, ATP luminescence, 48 h; further: nearly all actives have a fitted effect of over 40% in size
# Summary of the method: (§1)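 Primary testing used CD133+ neurospheres from four GBM patients, seven concentrations, 48 h exposure and ATP-based viability; confirmation added three slower-growing patient lines.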
# astro = control astrocytes; test: as above; details: viability, ATP luminescence, 48 h; series mostly up to 45.9 µM
# Summary of the method: as §1
# [2] = at 45.9 µM (top of the series), tumour line B
# [3] = at 45.9 µM (top of the series), tumour line D
# [4] = at 46 µM (top of the series), tumour line A
# [5] = at 46.1 µM (top of the series), tumour line C
# [6] = at 20 µM (top of the series), tumour line C
# [7] = at 21.2 µM (top of the series), tumour line B
# [8] = at 21.2 µM (top of the series), tumour line D
# [9] = at 21.3 µM (top of the series), tumour line A
# On the % scale 0 is the no-effect control and ±100 the full control effect; potency means the concentration at half of the fitted maximal effect.
smiles,measurement,setting,value
CSCCC(N)C(=O)O (stereo not given),"activity, negative = cell killing",[1]; [2],-9.94%
same,"activity, negative = cell killing",[1]; [3],-6.77%
same,"activity, negative = cell killing",[1]; [4],-11.9%
same,"activity, negative = cell killing",[1]; [5],-3.8%
same,Potency,astro,inactive
O=C(O)c1cc(N=Nc2ccc(O)c(C(=O)O)c2)ccc1O,"activity, negative = cell killing",[1]; [2],-10.7%
same,"activity, negative = cell killing",[1]; [3],-13.9%
same,"activity, negative = cell killing",[1]; [4],-13.2%
same,"activity, negative = cell killing",[1]; [5],-29.5%
same,Potency,astro,inactive
C[C@@H]1O[C@@H]1P(=O)(O)O,"activity, negative = cell killing",[1]; [2],-9.49%
same,"activity, negative = cell killing",[1]; [3],-16.5%
same,"activity, negative = cell killing",[1]; [4],-24.5%
same,"activity, negative = cell killing",[1]; [5],-7.45%
same,Potency,astro,inactive
CC(C)c1nc(N(C)S(C)(=O)=O)nc(-c2ccc(F)cc2)c1/C=C/C(O)CC(O)CC(=O)O (stereo not given),"activity, negative = cell killing",[1]; [2],-27.3%
same,"activity, negative = cell killing",[1]; [5],-19%
same,Potency,[1]; tumour line A,3.55 µM (active)
same,Potency,[1]; tumour line D,17.8 µM (active)
same,Potency,astro,10 µM (active)
CC(C)NCC(O)COc1ccccc1-n1cccc1 (stereo not given),"activity, negative = cell killing",[1]; [2],-14.4%
same,"activity, negative = cell killing",[1]; [3],-7.4%
same,"activity, negative = cell killing",[1]; [4],15.7%
same,Potency,[1]; tumour line C,25.9 µM (active)
same,Potency,astro,inactive
CC(=O)OCC1=C(C(=O)O)N2C(=O)[C@@H](NC(=O)Cc3ccccc3)[C@H]2SC1,"activity, negative = cell killing",[1]; [2],-6.43%
same,"activity, negative = cell killing",[1]; [3],-15.2%
same,"activity, negative = cell killing",[1]; [4],-28.6%
same,"activity, negative = cell killing",[1]; [5],-24%
same,Potency,astro,inactive
CC1(C)[C@@H]2CC[C@@]1(C)[C@H](OC(=O)CSC#N)C2,"activity, negative = cell killing",[1]; [2],-7.75%
same,"activity, negative = cell killing",[1]; [3],-12%
same,"activity, negative = cell killing",[1]; [5],23.1%
same,Potency,[1]; tumour line A,35.5 µM (active)
same,Potency,astro,inactive
CCN(CC)CCOC[C@H]1O[C@@H](O)[C@H](OCCN(CC)CC)[C@@H](O)[C@@H]1O,"activity, negative = cell killing",[1]; [2],-9.61%
same,"activity, negative = cell killing",[1]; [3],-16.5%
same,"activity, negative = cell killing",[1]; [4],-26.4%
same,"activity, negative = cell killing",[1]; [5],-24.8%
same,Potency,astro,inactive
Cc1cc(C(=O)NCCc2ccc(S(=O)(=O)NC(=O)NN3CCCCCC3)cc2)no1,"activity, negative = cell killing",[1]; [2],-15.9%
same,"activity, negative = cell killing",[1]; [3],-13.6%
same,"activity, negative = cell killing",[1]; [4],-31.1%
same,"activity, negative = cell killing",[1]; [5],-10.9%
same,Potency,astro,inactive
CC[C@H](C)CCCCC(=O)N[C@@H](CCN)C(=O)N[C@H](C(=O)N[C@@H](CCN)C(=O)N[C@H]1CCNC(=O)[C@@H]([C@H](C)O)NC(=O)[C@H](CCN)NC(=O)[C@H](CCN)NC(=O)[C@H](CC(C)C)NC(=O)[C@@H](CC(C)C)NC(=O)[C@H](CCN)NC1=O)[C@@H](C)O (X2-[Dab]T[Dab][Dab][Dab][dL]L[Dab][Dab][dT]; lactam 4-C),"activity, negative = cell killing",[1]; [6],7.06%
same,"activity, negative = cell killing",[1]; [7],-0.409%
same,"activity, negative = cell killing",[1]; [8],-6.08%
same,"activity, negative = cell killing",[1]; [9],-17.3%
same,Potency,astro,inactive
C[S+](C)CCC(N)C(=O)O (stereo not given),"activity, negative = cell killing",[1]; [2],-1.5%
same,"activity, negative = cell killing",[1]; [3],-4.21%
same,"activity, negative = cell killing",[1]; [4],-14.6%
same,"activity, negative = cell killing",[1]; [5],-27.3%
same,Potency,astro,inactive
CN(C)C=Nc1c(I)cc(I)c(CCC(=O)O)c1I,"activity, negative = cell killing",[1]; [2],-15.9%
same,"activity, negative = cell killing",[1]; [3],6.53%
same,"activity, negative = cell killing",[1]; [4],-8.71%
same,"activity, negative = cell killing",[1]; [5],-9.66%
same,Potency,astro,inactive
OC1OC[C@@H](O)[C@H](O)[C@@H]1O (stereo not given in full),"activity, negative = cell killing",[1]; [2],-0.633%
same,"activity, negative = cell killing",[1]; [3],10.5%
same,"activity, negative = cell killing",[1]; [4],-6.9%
same,"activity, negative = cell killing",[1]; [5],14.5%
same,Potency,astro,inactive
CC(=O)Nc1c(I)c(C(=O)O)c(I)c(N(C)C(C)=O)c1I,"activity, negative = cell killing",[1]; [2],6.39%
same,"activity, negative = cell killing",[1]; [3],5.92%
same,"activity, negative = cell killing",[1]; [4],-22.3%
same,"activity, negative = cell killing",[1]; [5],7.24%
same,Potency,astro,inactive
CNCC(O)c1ccc(OC(=O)C(C)(C)C)c(OC(=O)C(C)(C)C)c1 (stereo not given),"activity, negative = cell killing",[1]; [6],5.42%
same,"activity, negative = cell killing",[1]; [7],-16.5%
same,"activity, negative = cell killing",[1]; [8],-22.8%
same,"activity, negative = cell killing",[1]; [9],-18%
same,Potency,astro,inactive
NC(=O)C1c2ccccc2CCc2ccccc21,"activity, negative = cell killing",[1]; [2],4.21%
same,"activity, negative = cell killing",[1]; [3],-18.6%
same,"activity, negative = cell killing",[1]; [4],-34%
same,"activity, negative = cell killing",[1]; [5],-17.6%
same,Potency,astro,inactive
CCCc1ccc(C(=O)O)cc1,"activity, negative = cell killing",[1]; [2],-12.5%
same,"activity, negative = cell killing",[1]; [3],-19.9%
same,"activity, negative = cell killing",[1]; [4],-22.4%
same,"activity, negative = cell killing",[1]; [5],3.37%
same,Potency,astro,inactive
CC(C)N1CCN(c2ccc(OC[C@H]3CO[C@](Cn4cncn4)(c4ccc(Cl)cc4Cl)O3)cc2)CC1,"activity, negative = cell killing",[1]; [6],-6.28%
same,Potency,[1]; tumour line A,2.51 µM (active)
same,Potency,[1]; tumour line B,14.1 µM (active)
same,Potency,[1]; tumour line D,10 µM (active)
same,Potency,astro,inactive
COC(=O)[C@H]1[C@H]2C[C@@H]3c4[nH]c5cc(OC)ccc5c4CCN3C[C@H]2C[C@H](OC)[C@@H]1OC,"activity, negative = cell killing",[1]; [2],-8.25%
same,"activity, negative = cell killing",[1]; [3],-1.56%
same,"activity, negative = cell killing",[1]; [5],-6.43%
same,Potency,[1]; tumour line A,11.2 µM (active)
same,Potency,astro,inactive
NCC(O)CC(=O)O (stereo not given),"activity, negative = cell killing",[1]; [2],-5.1%
same,"activity, negative = cell killing",[1]; [3],-3.38%
same,"activity, negative = cell killing",[1]; [4],-5.53%
same,"activity, negative = cell killing",[1]; [5],12.2%
same,Potency,astro,inactive
O=C1C2CC3CC1CC(O)(C3)C2,"activity, negative = cell killing",[1]; [2],0.0639%
same,"activity, negative = cell killing",[1]; [3],-11.1%
same,"activity, negative = cell killing",[1]; [4],-19.7%
same,"activity, negative = cell killing",[1]; [5],-14.8%
same,Potency,astro,inactive
CN1CCc2c(c3ccccc3n2Cc2ccccc2)C1,"activity, negative = cell killing",[1]; [6],-5.19%
same,"activity, negative = cell killing",[1]; [7],-12.3%
same,"activity, negative = cell killing",[1]; [8],-14.4%
same,Potency,[1]; tumour line A,5.62 µM (active)
same,Potency,astro,inactive
